Data taken from PMC4336329 (PLoS ONE, 2015).
In all, about 310,000 compounds went through this assay and about 14,000 (4.5%) showed an effect of 50% or more. Effects have a minus sign here. Shown is part of a subset that was picked to be rich in strong results.

Target: human ether-à-go-go-related gene (hERG) potassium channel (human, UniProt Q12809)
Experiment: primary screen, population patch clamp on CHO cells stably expressing hERG; higher = less effect of the substance
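Note: peak tail current of the secondary pulse compared with the same well before compound.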

Chain of human ether-à-go-go-related gene (hERG) potassium channel (Q12809 whole entry, looked up): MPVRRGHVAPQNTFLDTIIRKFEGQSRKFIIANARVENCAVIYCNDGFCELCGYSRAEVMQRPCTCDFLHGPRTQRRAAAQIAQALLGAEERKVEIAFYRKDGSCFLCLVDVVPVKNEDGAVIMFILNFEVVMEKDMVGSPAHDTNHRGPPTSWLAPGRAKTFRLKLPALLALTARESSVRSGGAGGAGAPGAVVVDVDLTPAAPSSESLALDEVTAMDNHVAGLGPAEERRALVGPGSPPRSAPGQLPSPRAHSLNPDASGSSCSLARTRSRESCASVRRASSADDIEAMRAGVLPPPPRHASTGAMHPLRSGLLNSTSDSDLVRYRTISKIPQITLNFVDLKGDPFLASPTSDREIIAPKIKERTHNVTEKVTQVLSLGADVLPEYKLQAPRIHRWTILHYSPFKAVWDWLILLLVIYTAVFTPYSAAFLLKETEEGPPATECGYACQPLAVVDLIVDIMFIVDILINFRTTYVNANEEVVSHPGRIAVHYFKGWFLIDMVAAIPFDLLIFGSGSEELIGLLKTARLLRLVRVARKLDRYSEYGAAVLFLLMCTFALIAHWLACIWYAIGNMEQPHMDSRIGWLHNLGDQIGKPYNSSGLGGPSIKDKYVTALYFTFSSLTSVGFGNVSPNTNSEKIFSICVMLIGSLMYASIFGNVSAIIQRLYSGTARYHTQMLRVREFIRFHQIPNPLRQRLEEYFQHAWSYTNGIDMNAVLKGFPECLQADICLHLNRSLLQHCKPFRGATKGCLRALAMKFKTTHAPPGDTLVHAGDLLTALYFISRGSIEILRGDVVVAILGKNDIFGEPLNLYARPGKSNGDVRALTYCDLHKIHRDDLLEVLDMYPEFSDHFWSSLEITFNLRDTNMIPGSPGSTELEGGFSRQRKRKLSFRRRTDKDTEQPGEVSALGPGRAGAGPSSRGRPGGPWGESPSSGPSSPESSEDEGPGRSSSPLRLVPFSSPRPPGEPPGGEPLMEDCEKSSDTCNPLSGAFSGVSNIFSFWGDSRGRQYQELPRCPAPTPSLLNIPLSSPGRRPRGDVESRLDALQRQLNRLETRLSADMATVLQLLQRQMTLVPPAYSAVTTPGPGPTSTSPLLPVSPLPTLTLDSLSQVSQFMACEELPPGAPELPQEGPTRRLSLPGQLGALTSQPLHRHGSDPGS

| SMILES | hERG current change (%, negative = inhibition) at 10uM [%] |
| --- | --- |
| O=C(O)c1c2c(nc3ccc(Cl)cc13)CCC2 | 4.39 |
| COC(=O)c1cc(OC)c(OC)cc1NC(=S)N1CCN(Cc2ccccc2)CC1 | 6.28 |
| CC(OC(=O)/C=C/c1ccco1)C(=O)Nc1cccc([N+](=O)[O-])c1 (stereo not shown) | 6.57 |
| Br.C=CCN1C(c2ccccc2)=CS/C1=C(\C#N)c1nnc2n1CCCCC2 | -59.2 |
| COC(=O)C(C(=O)OC)C(C[N+](=O)[O-])c1ccc(OC)c(OC)c1 (stereo not shown) | -22.7 |
| Cc1nn(C)c(C)c1CNC(=O)Nc1cccc(Cl)c1 | 6.93 |
| Cc1ccc(C)c(CN2C(=O)CSc3ccc(C(=O)NCCN4CCOCC4)cc32)c1 | 14.6 |
| CN(C)CCNc1nc(-c2ccco2)c2c(c1C#N)CC(C)(C)OC2 | -55.7 |
| Cc1c(C(=O)Nc2ccc3c(c2)OCCO3)oc2ccc(Br)cc12 | 0.46 |
| CC1CCCN(CC(O)COc2ccc(-c3ccccc3)cc2)C1 (stereo not shown) | -73.4 |
| COc1ccc(CCNC(=O)C2CCN(S(=O)(=O)N3CCC4(CC3)OCCO4)CC2)cc1OC | 1.93 |
| CN(Cc1ccc(C(F)(F)F)cc1)C(=O)C1CCC(=O)N(C2CC2)C1 (stereo not shown) | -51.7 |
| O=C(Nc1ccc2c(c1)OCO2)c1ccccc1SCC(=O)N1CCCC1 | 5.23 |
| O=C(C[n+]1cc(-c2ccc(Br)cc2)n2c1CCCCC2)c1ccccc1.[Br-] | -9.11 |
| CCCCC(=O)Nc1cc(OCC)c(NC(=O)c2ccccc2[N+](=O)[O-])cc1OCC | -4.27 |
| CC(CC(=O)N1CCN(S(=O)(=O)c2ccc([N+](=O)[O-])cc2)CC1)c1ccccc1 (stereo not shown) | -67.8 |
| Cc1cccc(C)c1OCc1cc(C(=O)N2CCC(c3ccncc3)CC2)no1 | -55.8 |
| Cc1ccc2[nH]c(O)c(N=NC(N)=S)c2c1 | 19.3 |
| Cc1cccc(C(=O)NC2CCN(CC(=O)NCc3ccccc3F)CC2)c1 | -33.2 |
| COc1cccc(C(=O)C2CCCN(Cc3ccc(F)cc3)C2)c1 (stereo not shown) | -18.6 |
| NC(Cc1ccc(O)c([N+](=O)[O-])c1)C(=O)O (stereo not shown) | 15.2 |
| CC(C)(C)c1nc2scc(-c3ccc(Br)cc3)c2c(=O)o1 | 7.26 |
| CCc1c(C)nc2ncnn2c1N1CCC(C(=O)NCc2cccs2)CC1 | -44.4 |
| O=C(c1ccccc1)N1CCN(c2ccc([N+](=O)[O-])c(NCc3cccnc3)c2)CC1 | -69.7 |
| CCC(CC)COC(=O)C(C#N)c1nc2ccccc2nc1N1CCOCC1 (stereo not shown) | -7.91 |
| CC1=CC(=C2C(=O)NC(=S)NC2=O)C=C(C(F)(F)F)N1CCc1ccccc1 | 12.9 |

| SMILES | hERG current change (%, negative = inhibition) at 10uM [%] |
| --- | --- |
| O=[N+]([O-])c1ccc(Oc2ccc(S(=O)(=O)N3CCOCC3)cc2)cc1 | -63.4 |
| CC(C)(C)n1nnnc1C(c1ccc2ncccc2c1)N1CCC(O)CC1 (stereo not shown) | 12.4 |
| CCc1c(C)nc2ncnn2c1N1CCC(C(=O)N2CCN(c3ccc(F)cc3)CC2)CC1 | -67.9 |
| Cl.c1ccc2c(CN3CCCCCC3)c[nH]c2c1 | -18.1 |
| Clc1ccc2c(c1)C(c1ccccc1Cl)=NCc1nnc(N3CCN(CCOc4ccccc4)CC3)n1-2.O=C(O)/C=C/C(=O)O | -72.7 |
| CN1CCN(C(=O)c2ccccc2-c2nc(-c3ccc(Cl)cc3)no2)CC1 | -65.6 |
| N#Cc1c(Nc2cccc(F)c2)sc2c(O)cc(=O)[nH]c12 | 27.3 |
| Br.C=CCn1c(C)csc1=Nc1ccc(C(=O)O)cc1 | 13.5 |
| CN(C)c1ccc(C2C3C(=O)N(c4ccc(C(=O)O)cc4)C(=O)C3ON2c2ccccc2)cc1 (stereo not shown) | 7.23 |
| CC(C)(C)c1cc(NC(=O)c2cccc([N+](=O)[O-])c2)no1 | 3.8 |
| CC(NC(=O)c1ccc(CS(C)(=O)=O)cc1)c1ccc(-n2ccnc2)cc1 (stereo not shown) | -1.32 |
| Cc1ccccc1NC(=O)C1CCC(=O)N1 (stereo not shown) | -0.504 |
| O=C(COC(=O)Cc1ccc(Br)cc1)Nc1c(F)c(F)c(F)c(F)c1F | 13.4 |
| COC(=O)C(C)Oc1ccc2c(-c3cccc([N+](=O)[O-])c3)cc(=O)oc2c1 (stereo not shown) | -25.8 |
| COc1ccc(S(=O)(=O)N2CCCC(C(=O)NCc3ccc(F)cc3)C2)cc1 (stereo not shown) | 6.39 |
| CCc1ccc(CNCc2ccc(OCC(O)CN(C)Cc3ccccc3)cc2)nc1 (stereo not shown) | -17.4 |
| Cc1ccc(NC(=O)CN2CCN(C(=O)c3ccco3)CC2)cc1 | -3.01 |
| COc1ccccc1Nc1nc(N)nc(CSC(=S)N2CCOCC2)n1 | -9.92 |
| O=C1CC[C@H](O)CCN1[C@H](CSc1ccccc1)Cc1ccccc1 | -21.7 |
| CCCCN(C(=O)CN1CC(C)OC(C)C1)c1c(N)n(CC(C)C)c(=O)[nH]c1=O (stereo not shown) | 9.06 |
| COCc1cc(C)nc(SCC(=O)Nc2ccc3c(c2)OCCO3)c1C#N | 13.4 |
| COC(=O)c1ccc(-c2nc(CN3CCN(Cc4cccc(C)c4)CC3)c(C)o2)cc1 | -25.3 |
| CC(=O)Nc1ccc(S(=O)(=O)N2CCSC2)cc1 | 1.65 |
| CCCCNC(=O)CSc1nc2cc3c(cc2c(=O)n1Cc1ccco1)OCO3 | -10.8 |
| O=C(NC(=S)NCC1CCCO1)c1ccc([N+](=O)[O-])cc1 (stereo not shown) | -16.6 |
| C/C=C/c1ccc(OCC(O)CN2CCCCCCC2)c(OC)c1 (stereo not shown) | -35.4 |
